Laboratory results: PubChem BioAssay (Tox21)
Results filed as inconclusive are left out. The source made the active and inactive calls. Unless noted, the call rests on the fitted dose curve; in most records, active means well fitted curve in the direction sought with a large enough effect in the repeat runs; inconclusive means weak or mixed curves; inactive means no such curve, though single readings can be large; an effect the other way counts as inactive or inconclusive.

Legend:
[1] = qHTS assay for small molecule agonists of the p53 signaling pathway (AID 651631; calls by dose curve; further: nearly all actives have a fitted effect of over 15% in size)
In short: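 Read-out is beta-lactamase FRET fluorescence measured 2 h after substrate addition at room temperature, in HCT-116 cells with a p53 response element-driven reporter exposed to compounds for 16 h at 37 °C.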

[2] = qHTS assay for small molecule agonists of the p53 signaling pathway - cell viability (AID 651633; calls by dose curve;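 further: p53RE-bla HCT reporter cells with a stable beta-lactamase p53 reporter; series mostly up to about 83 µM; nearly all actives have a fitted effect of over 30% in size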)
In short: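 Viability counter-read: CellTiter-Glo luminescence (30 min, room temperature) in the same p53RE-bla plates. These plates had been exposed to compounds for 16 h at 37 C.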

[3] = qHTS assay for small molecules that induce genotoxicity in human embryonic kidney cells expressing luciferase-tagged ATAD5 - cell viability (AID 651634; calls by dose curve; further: nearly all actives have a fitted effect of over 25% in size)
In short: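 Cells (HEK293T, luciferase-tagged ATAD5) are seeded at 2,000 per well, dosed with compound or DMSO vehicle, and incubated 15.5 hr at 37C and 5% CO2. CellTiter-Fluor is added for 30 min before fluorescence is measured.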

[4] = qHTS assay to test for compound auto fluorescence at 590 nm (red) in HepG2 cells (AID 720674)
In short: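 1 hr compound incubation on HepG2 cells, 37 C, 5% CO2; plate read ex 540 nm / em 590 nm; intensities reported as Rose Bengal sodium equivalents.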

[5] = qHTS assay to test for compound auto fluorescence at 535 nm (green) in HepG2 cells (AID 720675)
[6] = qHTS assay to test for compound auto fluorescence at 460 nm (blue) in HEK293 cells (AID 720678)
In short: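 HEK293 cells (2,000/well, medium with 10% dialyzed FBS) attached 4-5 hr, then exposed to compound overnight at 37C, 5% CO2. Blue fluorescence read at 405/460 nm, with triamterene as reference fluorophore.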

[7] = qHTS assay to test for compound auto fluorescence at 590 nm (red) in HEK293 cells (AID 720679)
In short: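 HEK293 cells (2,000/well, 10% dialyzed FBS) attached 4-5 hr, then dosed with compound or DMSO and incubated overnight at 37C, 5% CO2. Red fluorescence read at 540/590 nm, Rose Bengal sodium as reference fluorophore.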

[8] = qHTS assay to test for compound auto fluorescence at 535 nm (green) in HEK293 cells (AID 720680)
[9] = qHTS assay to test for compound auto fluorescence at 460 nm (blue) in HEK293 cell free culture (AID 720681)
In short: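 Blue fluorescence (Ex 405/Em 460 nm, triamterene-equivalent) was read immediately after pin transfer of compound or DMSO into medium (DMEM, 10% FBS) without cells.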

[10] = qHTS assay to test for compound auto fluorescence at 535 nm (green) in HEK293 cell free culture (AID 720682)
In short: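 Fluorescein serves as the green reference fluorophore; each compound's intrinsic emission at 535 nm (excitation 485 nm) is reported as an equivalent amount of that dye, measured in serum-containing DMEM without cells.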

[11] = qHTS assay to test for compound auto fluorescence at 590 nm (red) in HEK293 cell free culture (AID 720683)
In short: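 Red-channel autofluorescence of compounds in culture medium (DMEM, 10% FBS), no cells, measured at 540/590 nm. Rose Bengal sodium is the reference fluorophore for equivalence.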

[12] = qHTS assay to test for compound auto fluorescence at 590 nm (red) in HepG2 cell free culture (AID 720684)
In short: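 Cell-free; medium MEM + 10% FBS; compound or DMSO added by pintool; read Ex 540/Em 590 nm; Rose Bengal sodium as red reference fluorophore.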

[13] = qHTS assay to test for compound auto fluorescence at 460 nm (blue) in HepG2 cell free culture (AID 720685)
In short: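 Cell-free plates of MEM plus 10% FBS received 23 nL compound or DMSO vehicle; blue-channel (405/460 nm) intensity scored against triamterene as reference fluorophore.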

[14] = qHTS assay to test for compound auto fluorescence at 535 nm (green) in HepG2 cell free culture (AID 720686)
[15] = qHTS assay to test for compound auto fluorescence at 460 nm (blue) in HepG2 cells (AID 720687)
In short: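 Blue-channel autofluorescence (Ex/Em 405/460 nm, triamterene-equivalent) was measured after 1 hr compound exposure at 37 C, 5% CO2. Cells were HepG2, plated overnight at 37 C in MEM plus 10% FBS.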

[16] = target: Glucocorticoid receptor (Homo sapiens) (UniProt P04150); assay: qHTS assay to identify small molecule antagonists of the glucocorticoid receptor (GR) signaling pathway (AID 720692; active means well fitted inhibition curve with a large enough effect in the signal ratio in the repeat runs, not every such curve was filed as active; the % refers to the signal ratio)
In short: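 Antagonism was scored as loss of dexamethasone-driven (5 nM final) reporter signal in HeLa cells bearing a glucocorticoid response element–beta-lactamase construct, after 18 h compound exposure at 37 C and 2 h FRET substrate loading.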

[17] = qHTS assay for small molecules that induce genotoxicity in human embryonic kidney cells expressing luciferase-tagged ATAD5 (AID 651632); further: nearly all actives have a fitted effect of over 15% in size
In short: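 Cells were seeded at 2,000 per well, dosed with compound, and incubated 16 hr at 37C in 5% CO2. Luciferase activity was then quantified after a 30 min room-temperature incubation with Amplite.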

[18] = qHTS assay for small molecule disruptors of the mitochondrial membrane potential - cell viability (AID 720634; calls by dose curve;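 further: human HepG2 liver cancer cells; series mostly up to about 83 µM; nearly all actives have a fitted effect of over 20% in size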)
In short: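 Cytotoxicity was measured by ATP quantitation in HepG2 wells that had first been treated with compound for 1 hr and stained with m-MPI dye; CellTiter-Glo incubation was 30 min at room temperature.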

[19] = qHTS assay for small molecule disruptors of the mitochondrial membrane potential (AID 720635)
In short: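 Mitochondrial membrane potential tracked with Mito-MPS dye, red aggregates (ex 540/em 590 nm) against green monomers (ex 490/em 535 nm). Compound treatment 1 hr at 37C, dye 30 min in HepG2.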

[20] = target: Glucocorticoid receptor (Homo sapiens) (UniProt P04150); assay: qHTS assay to identify small molecule agonists of the glucocorticoid receptor (GR) signaling pathway (AID 720691; active means well fitted activation curve with a large enough effect in the signal ratio in the repeat runs, not every such curve was filed as active; the % refers to the signal ratio)
In short: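 Steps: seed GR-bla HeLa cells, incubate 4 h at 37 C/5% CO2; pin-transfer DMSO-dissolved compounds; incubate 18 h at 37 C; add LiveBLAzer B/G FRET substrate; after 2 h at room temperature, measure fluorescence.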
On the % scale 0 is the no-effect control and ±100 the full control effect.

Glucocorticoid receptor (Homo sapiens), sequence (P04150 whole entry, looked up): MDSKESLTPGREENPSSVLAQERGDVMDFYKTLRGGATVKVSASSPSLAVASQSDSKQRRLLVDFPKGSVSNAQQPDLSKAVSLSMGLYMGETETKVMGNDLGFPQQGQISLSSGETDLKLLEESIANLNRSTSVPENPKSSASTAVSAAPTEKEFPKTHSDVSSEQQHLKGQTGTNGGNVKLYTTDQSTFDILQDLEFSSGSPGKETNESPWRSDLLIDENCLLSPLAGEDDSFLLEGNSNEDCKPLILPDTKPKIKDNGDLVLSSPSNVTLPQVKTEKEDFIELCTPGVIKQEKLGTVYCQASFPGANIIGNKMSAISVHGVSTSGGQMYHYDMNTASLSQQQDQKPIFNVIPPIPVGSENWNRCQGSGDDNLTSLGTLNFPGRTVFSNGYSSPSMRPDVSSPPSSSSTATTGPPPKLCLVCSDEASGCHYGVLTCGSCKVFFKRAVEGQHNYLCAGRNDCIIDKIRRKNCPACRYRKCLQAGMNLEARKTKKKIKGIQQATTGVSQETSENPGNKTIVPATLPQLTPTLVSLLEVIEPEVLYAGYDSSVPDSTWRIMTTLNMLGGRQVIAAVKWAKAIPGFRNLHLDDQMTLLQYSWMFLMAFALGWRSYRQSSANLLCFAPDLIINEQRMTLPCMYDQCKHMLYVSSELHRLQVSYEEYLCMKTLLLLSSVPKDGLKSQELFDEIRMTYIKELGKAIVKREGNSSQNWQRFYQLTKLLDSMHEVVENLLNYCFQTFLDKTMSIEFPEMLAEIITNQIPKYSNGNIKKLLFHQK

CC(C)C(=O)O
inactive: Potency [1] | Potency [2] | Potency [3] | outcome [4] | outcome [5] | Potency [6] | outcome [7] | outcome [8] | Potency [9] | outcome [10] | outcome [11] | outcome [12] | Potency [13] | outcome [14] | Potency [15] | Potency [16]

CC1=NN(c2ccc(C(=O)O)cc2)C(=O)C1
inactive: Potency [17] | Potency [2] | Potency [3] | Potency [18] | Potency [19] | outcome [4] | outcome [5] | Potency [6] | outcome [7] | outcome [8] | Potency [9] | outcome [10] | outcome [11] | outcome [12] | Potency [13] | outcome [14] | Potency [15]

C=CC(C)=CCC=C(C)C
inactive: Potency [1] | Potency [2] | Potency [3] | outcome [4] | outcome [5] | Potency [6] | outcome [7] | outcome [8] | Potency [9] | outcome [10] | outcome [11] | outcome [12] | Potency [13] | outcome [14] | Potency [15]

CCCOCCOCCO
inactive: Potency [1] | Potency [2] | Potency [3] | Potency [18] | Potency [19] | outcome [4] | outcome [5] | Potency [6] | outcome [7] | outcome [8] | Potency [9] | outcome [10] | outcome [11] | outcome [12] | Potency [13] | outcome [14] | Potency [20] | Potency [16]

O=S1OCCO1
inactive: Potency [1] | Potency [2] | Potency [3] | outcome [4] | outcome [5] | Potency [6] | outcome [7] | outcome [8] | Potency [9] | outcome [10] | outcome [11] | outcome [12] | Potency [13] | outcome [14] | Potency [15]

CCCCCCCC/C=C\CCCCCCCC(=O)OC
inactive: Potency [1] | Potency [2] | Potency [3] | Potency [18] | Potency [19] | outcome [4] | outcome [5] | Potency [6] | outcome [7] | Potency [9] | outcome [10] | outcome [11] | outcome [12] | Potency [13] | outcome [14] | Potency [15]

[O]=[Bi]
inactive: activation [17] 1.52% [at 8.08 µM] | activity change, negative = cytotoxicity [2] 9.6% [at 8.08 µM] | activity, negative = cytotoxicity [3] 17.3% [at 8.08 µM] | activity change, negative = cytotoxicity [18] 7.5% [at 8.08 µM] | ratio activity, negative = MMP loss [19] 14.9% [at 8.08 µM] | fluorescence, relative to Rose Bengal [4] -0.152% [at 3.72 µM] | fluorescence, % of fluorescein control [5] 0.162% [at 3.72 µM] | fluorescence, % of triamterene [6] -0.117% [at 3.72 µM] | fluorescence, % of fluorescent control [7] 0.261% [at 3.72 µM] | fluorescence, % of fluorescein [8] -0.0925% [at 3.72 µM] | fluorescence, % of fluorescent control [9] -0.0523% [at 3.72 µM] | activity change [10] -0.0025% [at 3.72 µM] | fluorescence, % of fluorescent control [11] -0.241% [at 3.72 µM] | fluorescence, % of Rose Bengal [12] -0.0278% [at 3.72 µM] | fluorescence, % of fluorescent control [13] -0.119% [at 3.72 µM] | fluorescence, % of fluorescein control [14] -0.0086% [at 3.72 µM] | fluorescence, % of fluorescent control [15] -0.0256% [at 3.72 µM] | activation [20] 0.026% [at 6.9 µM]

C=CCOC(=O)/C=C\C(=O)OCC=C
inactive: Potency [17] | Potency [2] | Potency [3] | Potency [18] | Potency [19] | outcome [4] | outcome [5] | Potency [6] | outcome [7] | Potency [9] | outcome [10] | outcome [11] | outcome [12] | Potency [13] | outcome [14] | Potency [15] | Potency [20]
